# Measurements from PubChem BioAssay (EPA / NIEHS).
# Results filed as inconclusive are left out. Activity calls are given as the source filed them. Rule for the calls, unless noted: active = hit-call score of the fitted dose curve at least 0.9, where 1 is the maximum; inactive = score below 0.9.
# What was measured:
# [1] = ATG_Hpa5_TRANS: Attagene TRANS-FACTORIAL HepG2 Assay for human GAL4-Hpa5 Hepatocyte Transcription Factor Basal Promoter (AID 2282975; active = hit-call score of the fitted dose curve at least 0.9, where 1 is the maximum;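 note: hits are increases in reporter mRNA over DMSO baseline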); settings: HepG2 Attagene GAL4-Hpa5 transcription reporter
# Method in brief: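 Gain-of-signal versus DMSO is fitted for reporter mRNA quantified by RT-PCR and capillary electrophoresis after 24 h exposure. This endpoint is an internal background marker in transiently transfected HepG2 cells carrying GAL4-UAS reporter units.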
# [2] = molecular target: Estrogen-related receptor gamma (Homo sapiens) (UniProt P62508); assay: ATG_ERRg_TRANS: Attagene TRANS-FACTORIAL HepG2 Assay for human Estrogen-Related Receptor gamma (ERRg) (AID 2282977; active = hit-call score of the fitted dose curve at least 0.9, where 1 is the maximum;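 note: hits increase reporter signal over DMSO so potencies reflect activators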); settings: HepG2 Attagene TRANS reporter, ERRg transactivation
# Method in brief: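 Readout: fluorescent reporter-mRNA fragments resolved by capillary electrophoresis after RT-PCR and HpaI cut. Cells: transiently transfected HepG2 carrying GAL4-UAS reporters driven by exogenous NR-Gal4 chimeras, dosed 24 h. Activity fitted upward relative to DMSO baseline.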
# [3] = molecular target: Glucocorticoid receptor (Homo sapiens) (UniProt P04150); assay: ATG_GR_TRANS: Attagene TRANS-FACTORIAL HepG2 Assay for human Glucocorticoid Receptor (GR) (AID 2282978; active = hit-call score of the fitted dose curve at least 0.9, where 1 is the maximum;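 note: activators score as hits since higher reporter transcript over DMSO is fitted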); settings: HepG2 Attagene TRANS GR reporter, mRNA transcription
# Glucocorticoid receptor (Homo sapiens), sequence (P04150 whole entry, looked up): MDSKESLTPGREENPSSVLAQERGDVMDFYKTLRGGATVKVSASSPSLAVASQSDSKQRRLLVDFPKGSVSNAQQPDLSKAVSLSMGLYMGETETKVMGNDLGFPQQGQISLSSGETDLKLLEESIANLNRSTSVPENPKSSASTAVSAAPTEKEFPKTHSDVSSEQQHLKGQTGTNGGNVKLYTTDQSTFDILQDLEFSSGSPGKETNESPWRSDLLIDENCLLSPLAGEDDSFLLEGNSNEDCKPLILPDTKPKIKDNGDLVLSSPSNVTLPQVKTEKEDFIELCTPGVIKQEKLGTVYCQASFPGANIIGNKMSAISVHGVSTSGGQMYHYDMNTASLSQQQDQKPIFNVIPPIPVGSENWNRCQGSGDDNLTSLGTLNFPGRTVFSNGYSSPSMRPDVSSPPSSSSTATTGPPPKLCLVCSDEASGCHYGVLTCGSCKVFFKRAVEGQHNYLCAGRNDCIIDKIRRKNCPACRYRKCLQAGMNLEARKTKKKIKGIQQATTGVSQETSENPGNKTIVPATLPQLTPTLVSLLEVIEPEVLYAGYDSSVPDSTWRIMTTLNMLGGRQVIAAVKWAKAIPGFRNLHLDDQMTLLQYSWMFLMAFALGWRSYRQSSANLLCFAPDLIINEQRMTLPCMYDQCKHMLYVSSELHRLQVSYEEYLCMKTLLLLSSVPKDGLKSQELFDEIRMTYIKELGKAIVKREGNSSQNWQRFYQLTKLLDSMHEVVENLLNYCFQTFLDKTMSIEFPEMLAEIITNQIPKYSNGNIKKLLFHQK
# Method in brief: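 Multiplexed TRANS reporter system, HepG2; 24 h exposure; RNA → oligo(dT) RT → reporter-specific PCR → 6-FAM primer extension → HpaI cut → CE fluorescence. Gain-of-signal vs DMSO.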
# [4] = molecular target: Bile acid receptor (Homo sapiens) (UniProt Q96RI1); assay: ATG_FXR_TRANS: Attagene TRANS-FACTORIAL HepG2 Assay for Farnesoid X Receptor (FXR) (AID 2282979; active = hit-call score of the fitted dose curve at least 0.9, where 1 is the maximum;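 note: hits raise reporter mRNA above DMSO so AC50 marks FXR activation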); settings: HepG2 Attagene TRANS FXR-GAL4 reporter transcription
# Bile acid receptor (Homo sapiens), sequence (Q96RI1 whole entry, looked up, the tested form may be a part): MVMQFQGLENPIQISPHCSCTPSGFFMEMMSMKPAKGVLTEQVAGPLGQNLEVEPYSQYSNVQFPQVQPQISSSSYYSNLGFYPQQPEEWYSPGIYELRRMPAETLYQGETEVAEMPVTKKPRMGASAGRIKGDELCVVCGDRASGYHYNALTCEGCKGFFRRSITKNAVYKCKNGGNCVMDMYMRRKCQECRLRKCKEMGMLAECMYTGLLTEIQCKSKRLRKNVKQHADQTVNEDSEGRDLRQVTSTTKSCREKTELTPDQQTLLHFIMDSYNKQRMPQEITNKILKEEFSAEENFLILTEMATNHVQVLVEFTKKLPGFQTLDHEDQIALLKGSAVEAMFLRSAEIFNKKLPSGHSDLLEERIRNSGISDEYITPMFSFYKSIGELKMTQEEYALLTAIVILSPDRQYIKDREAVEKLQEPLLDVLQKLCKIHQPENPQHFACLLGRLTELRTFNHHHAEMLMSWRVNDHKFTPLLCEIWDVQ
# Method in brief: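 Chimeric FXR-GAL4 activity in transiently transfected human HepG2 liver cells is scored as induction of reporter mRNA after 24 h of dosing. Detection uses RT-PCR with fluorescent labelling and capillary electrophoresis, with DMSO serving as baseline.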
# [5] = molecular target: Oxysterols receptor LXR-beta (Homo sapiens) (UniProt P55055); assay: ATG_LXRb_TRANS: Attagene TRANS-FACTORIAL HepG2 Assay for human Liver X Receptor beta (LXRb) (AID 2282981; active = hit-call score of the fitted dose curve at least 0.9, where 1 is the maximum); settings: HepG2 Attagene TRANS GAL4-LXRb reporter, mRNA
# Oxysterols receptor LXR-beta (Homo sapiens), sequence (P55055 whole entry, looked up, the tested form may be a part): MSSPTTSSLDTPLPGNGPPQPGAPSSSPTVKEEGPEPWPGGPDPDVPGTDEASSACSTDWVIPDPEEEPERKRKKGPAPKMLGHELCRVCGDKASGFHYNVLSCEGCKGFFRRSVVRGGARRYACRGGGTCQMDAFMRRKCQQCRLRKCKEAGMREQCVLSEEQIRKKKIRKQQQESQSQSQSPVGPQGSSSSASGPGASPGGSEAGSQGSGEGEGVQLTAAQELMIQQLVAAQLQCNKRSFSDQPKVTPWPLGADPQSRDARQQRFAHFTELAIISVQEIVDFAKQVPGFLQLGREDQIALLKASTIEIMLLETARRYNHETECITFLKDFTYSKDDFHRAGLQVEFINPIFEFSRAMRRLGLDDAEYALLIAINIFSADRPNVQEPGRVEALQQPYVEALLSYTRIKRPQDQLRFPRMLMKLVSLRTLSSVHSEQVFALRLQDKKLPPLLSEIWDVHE
# Method in brief: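 After 24 h of chemical treatment, transfected HepG2 cells yield total RNA; reporter cDNA is PCR-amplified, FAM-labelled, HpaI-cut and run on capillary electrophoresis. Signal reflects chimeric LXRb-Gal4 activity on GAL4-UAS reporters.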
# [6] = molecular target: Transcriptional activator Myb (Homo sapiens) (UniProt P10242); assay: ATG_Myb_CIS: Attagene CIS-FACTORIAL HepG2 Assay for human Myeloblastosis (Myb) Proto-Oncogene Transcription Factor (AID 2282986); settings: HepG2 Attagene CIS-FACTORIAL Myb reporter transcription; actives raise or lower the signal
# Transcriptional activator Myb (Homo sapiens), sequence (P10242 whole entry, looked up): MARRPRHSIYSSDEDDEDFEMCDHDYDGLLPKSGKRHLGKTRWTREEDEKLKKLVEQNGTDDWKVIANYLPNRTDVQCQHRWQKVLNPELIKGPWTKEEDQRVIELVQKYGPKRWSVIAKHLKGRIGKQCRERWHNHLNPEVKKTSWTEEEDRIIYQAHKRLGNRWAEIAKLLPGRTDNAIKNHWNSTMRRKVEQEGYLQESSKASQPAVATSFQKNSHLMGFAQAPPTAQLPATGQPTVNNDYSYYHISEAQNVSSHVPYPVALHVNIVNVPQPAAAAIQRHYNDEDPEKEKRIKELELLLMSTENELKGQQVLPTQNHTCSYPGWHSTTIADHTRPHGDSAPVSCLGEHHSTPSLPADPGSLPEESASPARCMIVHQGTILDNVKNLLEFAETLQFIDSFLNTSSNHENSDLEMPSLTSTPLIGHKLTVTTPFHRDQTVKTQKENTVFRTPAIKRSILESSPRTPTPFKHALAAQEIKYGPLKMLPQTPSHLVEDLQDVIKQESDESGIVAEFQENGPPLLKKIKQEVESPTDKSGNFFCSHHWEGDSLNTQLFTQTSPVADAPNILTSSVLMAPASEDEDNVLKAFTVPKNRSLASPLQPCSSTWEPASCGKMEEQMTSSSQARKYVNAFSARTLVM
# Method in brief: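 Endogenous transcription factor activity at a Myb-responsive cis element is reported in human liver HepG2 cells after 24 h chemical treatment. Reporter mRNA is detected by RT-PCR and capillary electrophoresis fluorescence, with DMSO as baseline.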
# [7] = molecular target: Nuclear respiratory factor 1 (Homo sapiens) (UniProt Q16656); assay: ATG_NRF1_CIS: Attagene CIS-FACTORIAL HepG2 Assay for human Nuclear Respiratory Factor 1 (NRF1) Orphan Gene (AID 2282987); settings: HepG2 NRF1 cis-element reporter, Attagene multiplex; actives raise or lower the signal
# Nuclear respiratory factor 1 (Homo sapiens), sequence (Q16656 whole entry, looked up): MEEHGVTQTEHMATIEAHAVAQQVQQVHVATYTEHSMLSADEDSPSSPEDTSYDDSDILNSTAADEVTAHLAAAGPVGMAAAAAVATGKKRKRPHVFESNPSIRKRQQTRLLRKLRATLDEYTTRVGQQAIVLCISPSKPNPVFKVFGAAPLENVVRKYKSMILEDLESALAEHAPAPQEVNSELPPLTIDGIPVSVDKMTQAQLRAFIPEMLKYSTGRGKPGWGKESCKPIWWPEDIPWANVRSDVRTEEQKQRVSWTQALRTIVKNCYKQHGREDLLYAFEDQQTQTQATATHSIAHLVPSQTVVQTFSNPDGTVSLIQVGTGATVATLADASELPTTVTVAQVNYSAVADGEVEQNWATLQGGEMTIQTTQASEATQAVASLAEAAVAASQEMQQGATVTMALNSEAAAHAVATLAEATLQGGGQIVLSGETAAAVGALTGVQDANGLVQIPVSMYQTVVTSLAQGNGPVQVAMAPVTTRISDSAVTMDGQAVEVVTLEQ
# Method in brief: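 Human hepatoma HepG2 cells carrying transfected promoter-regulated reporter units were incubated with test chemicals for 24 h. Reporter transcripts were measured by RT-PCR plus capillary electrophoresis, and endpoints derived by bidirectional fitting with DMSO as baseline.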
# [8] = ATG_NFI_CIS: Attagene CIS-FACTORIAL HepG2 Assay for human Nuclear Factor I (NFI) (AID 2282989); settings: HepG2 cis-regulatory reporter, NFI response element transcription; actives raise or lower the signal
# Method in brief: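 Reporter transcripts were measured by RT-PCR with fluorescent primer extension and capillary electrophoresis 24 h post-treatment. HepG2 cells carried transiently transfected cis-regulated reporter constructs reporting endogenous factor activity; gain or loss fitted against DMSO baseline.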
# [9] = molecular target: Myc proto-oncogene protein (Homo sapiens) (UniProt P01106); assay: ATG_Myc_CIS: Attagene CIS-FACTORIAL HepG2 Assay for human Myelocytomatosis (Myc) Proto-Oncogene Transcription Factor (AID 2282990); settings: HepG2, Attagene cis-reporter transcription factor activity; actives raise or lower the signal
# Myc proto-oncogene protein (Homo sapiens), sequence (P01106 whole entry, looked up): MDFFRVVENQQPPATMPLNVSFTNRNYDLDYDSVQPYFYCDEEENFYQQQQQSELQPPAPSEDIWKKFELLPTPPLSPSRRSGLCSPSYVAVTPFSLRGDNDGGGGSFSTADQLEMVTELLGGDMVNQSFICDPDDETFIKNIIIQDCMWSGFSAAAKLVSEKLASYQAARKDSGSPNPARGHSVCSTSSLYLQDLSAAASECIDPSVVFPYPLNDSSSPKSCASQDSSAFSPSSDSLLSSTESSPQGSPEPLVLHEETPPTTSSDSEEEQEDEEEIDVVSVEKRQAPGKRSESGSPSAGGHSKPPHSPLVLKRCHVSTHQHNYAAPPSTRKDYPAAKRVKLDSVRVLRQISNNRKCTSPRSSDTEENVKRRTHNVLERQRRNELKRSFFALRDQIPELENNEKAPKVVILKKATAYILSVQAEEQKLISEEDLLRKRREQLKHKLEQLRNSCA
# Method in brief: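 Cells of the HepG2 human liver line bear multiple cis-driven reporter transcription units. Reporter mRNA after 24 h exposure is reverse-transcribed, amplified, labelled and resolved by capillary electrophoresis, with gain- or loss-of-signal fitting relative to DMSO.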
# [10] = ATG_NF_kB_CIS: Attagene CIS-FACTORIAL HepG2 Assay for human Nuclear Factor Kappa B (NF-kB) (AID 2282991); settings: HepG2 Attagene cis-factorial NF-kB reporter mRNA; actives raise or lower the signal
# Method in brief: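 Multiplexed cis-reporter assay in transiently transfected HepG2. 24 h treatment; RNA isolated, RT-PCR, labelled fragments resolved by CE. DMSO baseline.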
# [11] = ATG_NRF2_ARE_CIS: Attagene CIS-FACTORIAL HepG2 Assay for human Nuclear Factor Erythroid 2 Related Factor 2 (NFR2) response to Antioxidant Response Elements (ARE) (AID 2282992); settings: HepG2 Attagene ARE/NRF2 reporter, transcription factor activity; actives raise or lower the signal;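 for AC50: reporter mRNA level measured by RT-PCR and capillary electrophoresis fluorescence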
# Method in brief: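 Endogenous transcription factor activity in human liver HepG2 cells is tracked via a cis-element-driven reporter within a multiplexed set. mRNA induction is read by RT-PCR and capillary electrophoresis after 24 h, with DMSO as baseline.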
# [12] = ATG_Oct_MLP_CIS: Attagene CIS-FACTORIAL HepG2 Assay for human Octamer-Binding Transcription Factor (Oct) (AID 2282993); settings: HepG2 Attagene cis-factorial Oct reporter, mRNA; actives raise or lower the signal
# Method in brief: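 Readout is reporter transcript level from RT-PCR with fluorescent primer extension and capillary electrophoresis, fitted in both directions against DMSO. Transfected HepG2 reporter units report endogenous factor activity after 24 h dosing.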
# [13] = molecular target: Cellular tumor antigen p53 (Homo sapiens) (UniProt P04637); assay: ATG_p53_CIS: Attagene CIS-FACTORIAL HepG2 Assay for human p53 Transcription Factor (AID 2282994); settings: HepG2 p53 cis-element reporter, Attagene mRNA; actives raise or lower the signal
# Cellular tumor antigen p53 (Homo sapiens), sequence (P04637 whole entry, looked up, the tested form may be a part): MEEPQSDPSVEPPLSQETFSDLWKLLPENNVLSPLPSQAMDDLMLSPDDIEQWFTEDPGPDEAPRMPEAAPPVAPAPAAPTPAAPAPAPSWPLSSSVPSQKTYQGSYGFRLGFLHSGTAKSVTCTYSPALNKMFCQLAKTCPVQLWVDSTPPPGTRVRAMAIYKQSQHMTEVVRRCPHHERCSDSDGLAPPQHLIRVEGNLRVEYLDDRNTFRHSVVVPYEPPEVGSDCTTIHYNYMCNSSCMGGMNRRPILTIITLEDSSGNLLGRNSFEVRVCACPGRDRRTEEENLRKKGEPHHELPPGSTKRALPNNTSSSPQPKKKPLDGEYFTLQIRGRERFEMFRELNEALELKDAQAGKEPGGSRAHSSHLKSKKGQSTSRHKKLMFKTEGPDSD
# Method in brief: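 Steps: transfect HepG2 with multiplexed cis reporter constructs; dose chemicals 24 h; extract RNA, reverse-transcribe, PCR-amplify reporter sequences; FAM-label, HpaI-digest, resolve fragments by CE. Activity fitted both directions relative to DMSO.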
# [14] = BSK_3C_TissueFactor: BioMAP Diversity Plus: 3C Assay for Tissue Factor Biomarker Activity (AID 2282997); settings: BioMAP 3C HUVEC, tissue factor biomarker readout; actives raise or lower the signal
# Method in brief: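 Cells used were primary human umbilical vein endothelial cells. They were dosed with chemical, and after 24 h Tissue Factor was quantified by ELISA. Curves were fitted bidirectionally with DMSO as baseline.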
# [15] = molecular target: Oxysterols receptor LXR-alpha (Homo sapiens) (UniProt Q13133); assay: ATG_LXRa_TRANS: Attagene TRANS-FACTORIAL HepG2 Assay for human Liver X Receptor alpha (LXRa) (AID 2282980; active = hit-call score of the fitted dose curve at least 0.9, where 1 is the maximum); settings: HepG2 Attagene TRANS reporter, LXRa transactivation
# Oxysterols receptor LXR-alpha (Homo sapiens), sequence (Q13133 whole entry, looked up): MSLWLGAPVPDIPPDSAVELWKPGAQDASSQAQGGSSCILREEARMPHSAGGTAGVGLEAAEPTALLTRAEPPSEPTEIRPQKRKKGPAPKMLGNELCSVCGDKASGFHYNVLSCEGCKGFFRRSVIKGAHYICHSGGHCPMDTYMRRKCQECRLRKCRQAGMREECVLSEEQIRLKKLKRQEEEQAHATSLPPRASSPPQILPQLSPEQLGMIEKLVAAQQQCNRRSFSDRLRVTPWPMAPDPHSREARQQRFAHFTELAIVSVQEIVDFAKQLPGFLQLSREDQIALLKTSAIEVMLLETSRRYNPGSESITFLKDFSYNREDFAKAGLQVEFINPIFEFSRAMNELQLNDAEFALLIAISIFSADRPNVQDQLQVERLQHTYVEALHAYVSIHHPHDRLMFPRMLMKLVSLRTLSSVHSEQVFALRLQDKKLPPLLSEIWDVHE
# Method in brief: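 Transient HepG2 transfectants, 24 h dosing, RT-PCR/CE mRNA reporter quantitation; gain-of-signal vs DMSO.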
# [16] = molecular target: Hepatocyte nuclear factor 4-alpha (Homo sapiens) (UniProt P41235); assay: ATG_HNF4a_TRANS: Attagene TRANS-FACTORIAL HepG2 Assay for human Hepatocyte Nuclear Factor 4 alpha (HNF4a) (AID 2282982; active = hit-call score of the fitted dose curve at least 0.9, where 1 is the maximum); settings: HepG2 HNF4a transactivation reporter, mRNA readout
# Hepatocyte nuclear factor 4-alpha (Homo sapiens), sequence (P41235 whole entry, looked up): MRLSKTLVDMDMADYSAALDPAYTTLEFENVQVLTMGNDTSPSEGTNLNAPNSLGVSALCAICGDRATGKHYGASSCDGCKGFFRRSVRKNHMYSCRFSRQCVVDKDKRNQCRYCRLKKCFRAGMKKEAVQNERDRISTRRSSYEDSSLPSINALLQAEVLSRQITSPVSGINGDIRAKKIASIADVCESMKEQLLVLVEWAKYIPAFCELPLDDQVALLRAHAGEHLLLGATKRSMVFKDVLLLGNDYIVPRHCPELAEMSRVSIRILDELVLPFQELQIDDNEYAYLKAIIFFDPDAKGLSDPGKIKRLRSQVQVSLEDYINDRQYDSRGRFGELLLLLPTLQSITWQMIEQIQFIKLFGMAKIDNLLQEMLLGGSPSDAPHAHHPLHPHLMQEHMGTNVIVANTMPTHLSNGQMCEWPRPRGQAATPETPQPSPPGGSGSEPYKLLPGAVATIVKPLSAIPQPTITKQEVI
# Method in brief: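 Multiplexed reporter assay: transfected HepG2, 24 h exposure, total RNA → oligo(dT) RT → PCR → 6-FAM extension → HpaI digest → CE fluorescence. DMSO = negative control.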
Compound,outcome [1],outcome [2],outcome [3],outcome [4],outcome [5],outcome [6],outcome [7],outcome [8],outcome [9],outcome [10],outcome [11],outcome [12],outcome [13],outcome [14],outcome [15],outcome [16],AC50 [11],AC50 [14]
CCOc1nc(NC)nc(NC(=O)NS(=O)(=O)c2ccccc2C(=O)OC)n1,inactive,inactive,inactive,inactive,inactive,inactive,inactive,inactive,inactive,inactive,inactive,inactive,inactive,inactive,,,,
N#Cc1c(Cl)c(Cl)c(Cl)c(C#N)c1Cl,inactive,,inactive,inactive,inactive,inactive,inactive,inactive,inactive,inactive,,,inactive,,inactive,inactive,0.0739 µM (active),1.37 µM (active)
